In PMC8384837, “Expanding the binding specificity for RNA recognition by a PUF domain”:
Where a chain is given by its changes, count along the chain named.

Key:
Experiment in all cases: yeast three-hybrid, YBZ-1, SC-Leu-His + 0.5 mM 3-AT, 4 days
Details in all cases: tags: N-Gal4 AD-HA kept; label: inside an RPR1-promoter hybrid RNA with tandem MS2 sites; ssRNA
[1] = molecular target: PUM1 PUF domain R8-KWK (Homo sapiens, UniProt Q14671 828-1176, N1122K;Y1123W;Q1126K)
Method in brief: (§1)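 A centromeric plasmid in strain YBZ-1 co-expressed Pumilio-1 PUF domain libraries, randomized at the three base-contacting residues of each repeat, with matching RNA elements; the strain carries a LexA–MS2 coat fusion and a HIS3 reporter. After four days on SC-Leu (input) or SC-Leu-His + 0.5 mM 3-AT (selection), the repeat regions were PCR-amplified and Illumina-sequenced. The interaction score is the log change in variant frequency from input to selection, using log2 and a pseudocount of 1 where absent.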

[2] = molecular target: PUM1 PUF domain R8-RYM (Homo sapiens, UniProt Q14671 828-1176, N1122R;Q1126M)
Method in brief: as §1

[3] = molecular target: PUM1 PUF domain R3-SRV (Homo sapiens, UniProt Q14671 828-1176, C935S;Q939V)
Method in brief: as §1

[4] = molecular target: T1, PUM1 PUF domain R6-AYE (Homo sapiens, UniProt Q14671 828-1176, N1043A;Q1047E)
T1 sequence: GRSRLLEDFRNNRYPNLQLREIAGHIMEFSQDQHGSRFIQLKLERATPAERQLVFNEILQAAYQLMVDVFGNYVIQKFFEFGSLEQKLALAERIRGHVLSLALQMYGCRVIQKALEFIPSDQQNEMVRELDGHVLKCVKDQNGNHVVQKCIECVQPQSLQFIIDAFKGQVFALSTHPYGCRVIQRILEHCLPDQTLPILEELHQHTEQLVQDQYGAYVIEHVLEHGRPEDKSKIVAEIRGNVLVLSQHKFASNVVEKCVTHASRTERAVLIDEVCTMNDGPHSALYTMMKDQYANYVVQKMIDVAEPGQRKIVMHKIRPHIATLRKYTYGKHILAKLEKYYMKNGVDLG
Method in brief: as §1

[5] = molecular target: T2, PUM1 PUF domain R6-HWR (Homo sapiens, UniProt Q14671 828-1176, N1043H;Y1044W;Q1047R)
T2 sequence: T1 sequence with A216H, Y217W, E220R
Method in brief: as §1

[6] = molecular target: T3, PUM1 PUF domain R6-FWI (Homo sapiens, UniProt Q14671 828-1176, N1043F;Y1044W;Q1047I)
T3 sequence: T1 sequence with A216F, Y217W, E220I
Method in brief: as §1

[7] = molecular target: PUM1 PUF domain R2-LWE (Homo sapiens, UniProt Q14671 828-1176, N899L;Y900W;Q903E)
Method in brief: as §1

[8] = molecular target: PUM1 PUF domain R4-HNV (Homo sapiens, UniProt Q14671 828-1176, N971H;H972N;Q975V)
Method in brief: as §1

[9] = molecular target: PUM1 PUF domain R4-TPQ (Homo sapiens, UniProt Q14671 828-1176, N971T;H972P)
Method in brief: as §1

[10] = molecular target: PUM1 PUF domain R5-FRI (Homo sapiens, UniProt Q14671 828-1176, C1007F;Q1011I)
Method in brief: as §1

[11] = molecular target: PUM1 PUF domain R7-KFN (Homo sapiens, UniProt Q14671 828-1176, S1079K;N1080F;E1083N)
Method in brief: as §1

[12] = molecular target: PUM1 PUF domain R7-QCR (Homo sapiens, UniProt Q14671 828-1176, S1079Q;N1080C;E1083R)
Method in brief: as §1

[13] = molecular target: PUM1 PUF domain R7-RHP (Homo sapiens, UniProt Q14671 828-1176, S1079R;N1080H;E1083P)
Method in brief: as §1

[14] = molecular target: PUM1 PUF domain R7-EPS (Homo sapiens, UniProt Q14671 828-1176, S1079E;N1080P;E1083S)
Method in brief: as §1

[15] = molecular target: PUM1 PUF domain R3-RPR (Homo sapiens, UniProt Q14671 828-1176, C935R;R936P;Q939R)
Method in brief: as §1

[16] = molecular target: PUM1 PUF domain R4-EHD (Homo sapiens, UniProt Q14671 828-1176, N971E;Q975D)
Method in brief: as §1

[17] = molecular target: PUM1 PUF domain R4-SMS (Homo sapiens, UniProt Q14671 828-1176, N971S;H972M;Q975S)
Method in brief: as §1

[18] = molecular target: PUM1 PUF domain R8-NWG (Homo sapiens, UniProt Q14671 828-1176, Y1123W;Q1126G)
Method in brief: as §1

[19] = molecular target: PUM1 PUF domain R3-VHP (Homo sapiens, UniProt Q14671 828-1176, C935V;R936H;Q939P)
Method in brief: as §1

[20] = molecular target: PUM1 PUF domain R7-TVR (Homo sapiens, UniProt Q14671 828-1176, S1079T;N1080V;E1083R)
Method in brief: as §1

Sequence of PUM1 PUF domain R4-HNV (Q14671 828-1176 N971H/H972N/Q975V): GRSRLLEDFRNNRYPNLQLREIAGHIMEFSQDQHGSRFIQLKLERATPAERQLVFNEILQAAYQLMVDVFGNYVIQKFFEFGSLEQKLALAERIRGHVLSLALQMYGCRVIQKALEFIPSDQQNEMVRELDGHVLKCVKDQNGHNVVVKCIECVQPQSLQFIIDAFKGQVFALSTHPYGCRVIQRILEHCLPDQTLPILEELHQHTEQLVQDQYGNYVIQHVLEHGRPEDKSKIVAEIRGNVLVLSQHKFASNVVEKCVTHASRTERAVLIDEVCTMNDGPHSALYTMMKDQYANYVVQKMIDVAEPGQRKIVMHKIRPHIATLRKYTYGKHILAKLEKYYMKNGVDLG

Sequence: GGCUAGAACUAGUGGAUCCCCCGGCGCCCGGCGGCUCGAGCCCGGGUAAGCGUAAAUAGUCUGCAUGCCGCCGGGCGCCAUGCCUGCAGGUCGACUCUAGAAAACAUG
- binding signal [1]: 6.96 log2 enrichment (interaction score)
- binding signal [2]: 4.93 log2 enrichment (interaction score)

Sequence: GGCUAGAACUAGUGGAUCCCCCGGCGCCCGGCGGCUCGAGCCCGGGUAAGUGUAAGUAGUCUGCAUGCCGCCGGGCGCCAUGCCUGCAGGUCGACUCUAGAAAACAUG
- binding signal [3]: 1.79 log2 enrichment (interaction score)

Sequence: GGCUAGAACUAGUGGAUCCCCCGGCGCCCGGCGGCUCGAGCCCGGGUAAGUGGAAAUAGUCUGCAUGCCGCCGGGCGCCAUGCCUGCAGGUCGACUCUAGAAAACAUG
- binding signal [4]: 3.94 log2 enrichment (interaction score)

Sequence: GGCUAGAACUAGUGGAUCCCCCGGCGCCCGGCGGCUCGAGCCCGGGUAAGUGAAAAUAGUCUGCAUGCCGCCGGGCGCCAUGCCUGCAGGUCGACUCUAGAAAACAUG
- binding signal [5]: 1.35 log2 enrichment (interaction score)
- binding signal [6]: 3.65 log2 enrichment (interaction score)
- binding signal [4]: 6.06 log2 enrichment (interaction score)

Sequence: GGCUAGAACUAGUGGAUCCCCCGGCGCCCGGCGGCUCGAGCCCGGGUAAGUGUAAAAAGUCUGCAUGCCGCCGGGCGCCAUGCCUGCAGGUCGACUCUAGAAAACAUG
- binding signal [7]: 7.67 log2 enrichment (interaction score)

Sequence: GGCUAGAACUAGUGGAUCCCCCGGCGCCCGGCGGCUCGAGCCCGGGUAAGUGUACAUAGUCUGCAUGCCGCCGGGCGCCAUGCCUGCAGGUCGACUCUAGAAAACAUG
- binding signal [8]: 2.63 log2 enrichment (interaction score)
- binding signal [9]: 3.39 log2 enrichment (interaction score)

Sequence: GGCUAGAACUAGUGGAUCCCCCGGCGCCCGGCGGCUCGAGCCCGGGUAAGUGUUAAUAGUCUGCAUGCCGCCGGGCGCCAUGCCUGCAGGUCGACUCUAGAAAACAUG
- binding signal [10]: 1.47 log2 enrichment (interaction score)

Sequence: GGCUAGAACUAGUGGAUCCCCCGGCGCCCGGCGGCUCGAGCCCGGGUAAGUGUAAAGAGUCUGCAUGCCGCCGGGCGCCAUGCCUGCAGGUCGACUCUAGAAAACAUG
- binding signal [7]: 6.63 log2 enrichment (interaction score)

Sequence: GGCUAGAACUAGUGGAUCCCCCGGCGCCCGGCGGCUCGAGCCCGGGUAAGUCUAAAUAGUCUGCAUGCCGCCGGGCGCCAUGCCUGCAGGUCGACUCUAGAAAACAUG
- binding signal [11]: 3.14 log2 enrichment (interaction score)
- binding signal [12]: 3.59 log2 enrichment (interaction score)
- binding signal [13]: 4.29 log2 enrichment (interaction score)
- binding signal [14]: 1.4 log2 enrichment (interaction score)

Sequence: GGCUAGAACUAGUGGAUCCCCCGGCGCCCGGCGGCUCGAGCCCGGGUAAGUGUAAUUAGUCUGCAUGCCGCCGGGCGCCAUGCCUGCAGGUCGACUCUAGAAAACAUG
- binding signal [15]: 5.3 log2 enrichment (interaction score)
- binding signal [3]: 2.15 log2 enrichment (interaction score)

Sequence: GGCUAGAACUAGUGGAUCCCCCGGCGCCCGGCGGCUCGAGCCCGGGUAAGUGUAUAUAGUCUGCAUGCCGCCGGGCGCCAUGCCUGCAGGUCGACUCUAGAAAACAUG
- binding signal [16]: 6.81 log2 enrichment (interaction score)
- binding signal [17]: 1.55 log2 enrichment (interaction score)
- binding signal [9]: 4.97 log2 enrichment (interaction score)

Sequence: GGCUAGAACUAGUGGAUCCCCCGGCGCCCGGCGGCUCGAGCCCGGGUAAGUGUCAAUAGUCUGCAUGCCGCCGGGCGCCAUGCCUGCAGGUCGACUCUAGAAAACAUG
- binding signal [10]: 2.41 log2 enrichment (interaction score)

Sequence: GGCUAGAACUAGUGGAUCCCCCGGCGCCCGGCGGCUCGAGCCCGGGUAAGUGUAAAUAGUCUGCAUGCCGCCGGGCGCCAUGCCUGCAGGUCGACUCUAGAAAACAUG
- binding signal [16]: 3.48 log2 enrichment (interaction score)
- binding signal [17]: 2.84 log2 enrichment (interaction score)
- binding signal [15]: 1.87 log2 enrichment (interaction score)
- binding signal [5]: 7.48 log2 enrichment (interaction score)
- binding signal [1]: 5.56 log2 enrichment (interaction score)
- binding signal [10]: 1.55 log2 enrichment (interaction score)
- binding signal [18]: 3.93 log2 enrichment (interaction score)
- binding signal [19]: 3.02 log2 enrichment (interaction score)
- binding signal [7]: 4.67 log2 enrichment (interaction score)
- binding signal [3]: 3.25 log2 enrichment (interaction score)

Sequence: GGCUAGAACUAGUGGAUCCCCCGGCGCCCGGCGGCUCGAGCCCGGGUAAGUUUAAAUAGUCUGCAUGCCGCCGGGCGCCAUGCCUGCAGGUCGACUCUAGAAAACAUG
- binding signal [14]: 5.7 log2 enrichment (interaction score)
- binding signal [20]: 4.91 log2 enrichment (interaction score)

Sequence: GGCUAGAACUAGUGGAUCCCCCGGCGCCCGGCGGCUCGAGCCCGGGUAAGUGUAGAUAGUCUGCAUGCCGCCGGGCGCCAUGCCUGCAGGUCGACUCUAGAAAACAUG
- binding signal [9]: 1.66 log2 enrichment (interaction score)
